Measurements as given in PubChem BioAssay (NCATS).
Records with an inconclusive call do not appear. Active and inactive are the calls of the source. The call rests on the fitted dose curve; in most records, active means well fitted inhibition curve with a large enough effect; inconclusive means small, poorly fitted or top-dose-only effect; inactive means flat fitted curve, though single readings scatter.

What was measured:
Assay in all cases: qHTS profiling for inhibitors of Plasmodium falciparum proliferation (AID 504749); further: nearly all actives have a fitted effect of over 60% in size
Settings in all cases: P. falciparum in erythrocytes, SYBR Green DNA, 72 h; series mostly up to 28.7 µM
ATS189 = test system: ATS189
Method in brief: (§1)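 Parasite proliferation within erythrocytes, 72 h exposure. Endpoint: SYBR Green I fluorescence after overnight lysis at room temperature. Controls: 0.29 uM artemisinin, DMSO.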

ATS95 = test system: ATS95
Method in brief: as §1

C2A = test system: C2A
Method in brief: as §1

CP185 = test system: CP185
Method in brief: as §1

CP191 = test system: CP191
Method in brief: as §1

CP192 = test system: CP192
Method in brief: as §1

CP194 = test system: CP194
Method in brief: as §1

CP201 = test system: CP201
Method in brief: as §1

CP203 = test system: CP203
Method in brief: as §1

CP211 = test system: CP211
Method in brief: as §1

Measured: outcome

CCOC(=O)C(CCc1ccccc1)NC(C)C(=O)N1Cc2ccccc2CC1C(=O)O (centres undefined)
inactive: all assays above

CCc1cccc2c3c([nH]c12)[C@@](CC)(CC(=O)O)OCC3
not listed: ATS189
inactive: all other assays above
